PubChem BioAssay (NCI)
The panel holds about 83,000 compounds, 20% with a hit somewhere; the sample as a whole holds those more often.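 Plates (96-well) were seeded with cells, treated with compound at one concentration, and incubated for 48 hours before percent growth was determined.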 Active and inactive are the calls of the source. How the source made its calls: active means growth percent below 10; inactive means the rest.

System: HCC-2998 colon
Test: NCI-60 one-dose screen, 48 h (100 = growth as untreated, 0 = no growth, -100 = all killed)
Conditions: 10 µM unless noted

| SMILES | growth |
| --- | --- |
| CCCCOc1ccc(C(N)Cc2ccccc2)cc1 (centres undefined) | 29.9% (inactive) |
| Nc1c(F)cc(-c2nc3cc(F)ccc3[se]2)cc1F | -44.5% (active) |
| Nc1ccc(OCCNS(=O)(=O)c2cccc(S(=O)(=O)F)c2)c(Cl)c1 | 101% (inactive) |
| Cn1cc(-c2csc(-c3cn(CCCCN4CCCCC4)c4ccc(F)cc34)n2)c2cccnc21 | 96.5% (inactive) |
| CCCCCCCC(=O)OCC(=O)[C@]1(O)Cc2c(O)c3c(c(O)c2[C@@H](OC2CC(N)C(O)C(C)O2)C1)C(=O)c1c(OC)cccc1C3=O (some centres undefined) | -90.1% (active) |
| CCCCCN(CCCCC)CC(O)c1cc(Cl)ccc1OC (centres undefined) | 17.2% (inactive) |
| CC12CC=CCC1CCC1C2CCC2(C)C(c3ccc(=O)oc3)CCC12O (centres undefined) | -10.9% (active) |
| COC(=O)[C@@H](C)C[C@H](Cc1ccccc1)NC(=O)c1csc([C@@H](C[C@H](C(C)C)N(C)C(=O)[C@@H](NC(=O)CN(C)C)C2CC2)OC(C)=O)n1 | 16% (inactive) |
| CCCCNC(c1ccc(Cl)cc1)C(O)c1ccc(Cl)cc1 (centres undefined) | -55.7% (active) |
| C=CCn1cc(C=C2C(=O)N(C)C(=O)N(C)C2=O)c2ccccc21 | 98.1% (inactive) |
| COc1ccc2nc(NC(=O)COc3cc(/C=C\c4cc(OC)c(OC)c(OC)c4)ccc3OC)sc2c1 | 45.5% (inactive) |
| O=C1CN=C(c2ccc(Cl)cc2)c2sccc2N1 | 116% (inactive) |
| COP(=O)(OC)C(O)c1ccc(Cl)cc1 (centres undefined) | 98.9% (inactive) |
| C=CC[Se]C(=O)c1ccccc1OC(C)=O | 6.92% (active) |
| C[C@]12CCc3sc(-c4ccccc4O)nc3C1=CC[C@@H]1[C@@H]2CC[C@]2(C)C(=O)CC[C@@H]12 | 111% (inactive) |
| C[C@]12CC[C@@H]3c4ccc(Oc5nc(N6CC6)nc(N6CC6)n5)cc4CC[C@H]3[C@@H]1CCC2=O | 37% (inactive) |
| O=C(Nc1ccncc1F)c1cn(CC2CC2)c2ccccc12 | 106% (inactive) |
| CC1=C(CNO)C2=C(C)C3(CC3)[C@@](C)(O)C(=O)C2=C1 | -33.4% (active) |
| Nc1nnnc2nc[nH]c12 | 17.1% (inactive) |

| SMILES | growth |
| --- | --- |
| CC(=O)Nc1nc2c(s1)CC[C@@]1(C)C2=CC[C@H]2[C@@H]3CC[C@H](O)[C@@]3(C)CC[C@@H]21 | 96% (inactive) |
| CC[CH2][Sn]([Cl])([Cl])[CH2]CC | 87.7% (inactive) |
| O=C([O][Hg][c]1ccccc1)c1ccccc1 | 51% (inactive) |
| C[S+]1C=Cc2ccccc2C1c1ccc(Cl)cc1 (centres undefined) | 103% (inactive) |
| CC(C)CCC(=O)O[C@H]1CC[C@H]2[C@@H]3CCC4=CC(=O)CC[C@]4(C)[C@H]3CC[C@]12C | 105% (inactive) |
| NC(=Nc1ccccc1)N[N+](=O)[O-] | 98.8% (inactive) |
| O=C(CC1(O)C(=O)N(Cc2ccccc2)c2ccc(Cl)cc21)c1ccc(C(=O)NCC2CCC3(CC2)OOC2(CCCCC2)OO3)cc1 (centres undefined) | 67.6% (inactive) |
| Fc1ccc(N2COOC3(OOC2)C2CC4CC(C2)CC3C4)cc1 | 106% (inactive) |
| COc1ccc([As]=[As]c2ccc(OC)c(NCS(=O)(=O)O)c2)cc1NCS(=O)(=O)O (centres undefined) | 57.5% (inactive) |
| CC1=C(O)[C@@](C)(CCCCC[C@H](C)CCCCc2ccc(O)cc2)OOC1=O | 115% (inactive) |
| Cc1cc(N(CCCl)CCCl)ccc1C=Nc1ccc(-c2csc(Cc3ccccc3)n2)cc1 | 71.7% (inactive) |
| C[C@@H]1O[C@@H](O[C@H]2C[C@@H](O)[C@]3(CO)C4C(CC[C@]3(O)C2)[C@@]2(O)CC[C@H](C3=CC(=O)OC3)[C@@]2(C)C[C@H]4O)[C@H](O)[C@H](O)[C@H]1O (some centres undefined) | -89.4% (active) |
| CCC(O)(CN)c1ccccc1 (centres undefined) | 106% (inactive) |
| CC[C@H](C)[C@H](NC(=O)[C@H]1CCCCN1C)C(=O)N(C)[C@H](CCc1nc(C(=O)N[C@@H](Cc2ccccc2)C[C@H](C)C(=O)OC)cs1)C(C)C | 20.7% (inactive) |
| COC(=O)CC12CC(NC(=O)c3csc([C@@H](C[C@H](C(C)C)N(C)C(=O)[C@@H](NC(=O)[C@H]4CCCCN4C)C(C)C)OC(C)=O)n3)(C1)C2 | 10.5% (inactive) |
| CCC[CH2][Sn]([CH2]CCC)([CH2]CCC)[O]c1ccc(Cl)cc1Cl | -95.4% (active) |
| O=C1OCCC1Br (centres undefined) | 102% (inactive) |
| CC(=O)ONc1ccc([N+](=O)[O-])c(C(F)(F)F)c1 | 108% (inactive) |

System: KM12 colon
Test: as above
Conditions: 10 µM unless noted

| SMILES | growth |
| --- | --- |
| CCCCOc1ccc(C(N)Cc2ccccc2)cc1 (centres undefined) | 98.5% (inactive) |
| Nc1c(F)cc(-c2nc3cc(F)ccc3[se]2)cc1F | 42.5% (inactive) |
| Nc1ccc(OCCNS(=O)(=O)c2cccc(S(=O)(=O)F)c2)c(Cl)c1 | 101% (inactive) |
| Cn1cc(-c2csc(-c3cn(CCCCN4CCCCC4)c4ccc(F)cc34)n2)c2cccnc21 | 82.5% (inactive) |
| CCCCCCCC(=O)OCC(=O)[C@]1(O)Cc2c(O)c3c(c(O)c2[C@@H](OC2CC(N)C(O)C(C)O2)C1)C(=O)c1c(OC)cccc1C3=O (some centres undefined) | -96.2% (active) |
| CCCCCN(CCCCC)CC(O)c1cc(Cl)ccc1OC (centres undefined) | 29.8% (inactive) |
| CC12CC=CCC1CCC1C2CCC2(C)C(c3ccc(=O)oc3)CCC12O (centres undefined) | -49.5% (active) |
| COC(=O)[C@@H](C)C[C@H](Cc1ccccc1)NC(=O)c1csc([C@@H](C[C@H](C(C)C)N(C)C(=O)[C@@H](NC(=O)CN(C)C)C2CC2)OC(C)=O)n1 | 7.64% (active) |
| CCCCNC(c1ccc(Cl)cc1)C(O)c1ccc(Cl)cc1 (centres undefined) | 21.6% (inactive) |
| C=CCn1cc(C=C2C(=O)N(C)C(=O)N(C)C2=O)c2ccccc21 | 102% (inactive) |
| COc1ccc2nc(NC(=O)COc3cc(/C=C\c4cc(OC)c(OC)c(OC)c4)ccc3OC)sc2c1 | 16.8% (inactive) |
| O=C1CN=C(c2ccc(Cl)cc2)c2sccc2N1 | 103% (inactive) |
| COP(=O)(OC)C(O)c1ccc(Cl)cc1 (centres undefined) | 90% (inactive) |
| C=CC[Se]C(=O)c1ccccc1OC(C)=O | -24.1% (active) |
| C[C@]12CCc3sc(-c4ccccc4O)nc3C1=CC[C@@H]1[C@@H]2CC[C@]2(C)C(=O)CC[C@@H]12 | 107% (inactive) |
| C[C@]12CC[C@@H]3c4ccc(Oc5nc(N6CC6)nc(N6CC6)n5)cc4CC[C@H]3[C@@H]1CCC2=O | 50% (inactive) |
| O=C(Nc1ccncc1F)c1cn(CC2CC2)c2ccccc12 | 104% (inactive) |
| CC1=C(CNO)C2=C(C)C3(CC3)[C@@](C)(O)C(=O)C2=C1 | 70% (inactive) |
| Nc1nnnc2nc[nH]c12 | 25.6% (inactive) |

| SMILES | growth |
| --- | --- |
| CC(=O)Nc1nc2c(s1)CC[C@@]1(C)C2=CC[C@H]2[C@@H]3CC[C@H](O)[C@@]3(C)CC[C@@H]21 | 49.4% (inactive) |
| CC[CH2][Sn]([Cl])([Cl])[CH2]CC | 101% (inactive) |
| O=C([O][Hg][c]1ccccc1)c1ccccc1 | 87.6% (inactive) |
| C[S+]1C=Cc2ccccc2C1c1ccc(Cl)cc1 (centres undefined) | 1.91% (active) |
| CC(C)CCC(=O)O[C@H]1CC[C@H]2[C@@H]3CCC4=CC(=O)CC[C@]4(C)[C@H]3CC[C@]12C | 95.2% (inactive) |
| NC(=Nc1ccccc1)N[N+](=O)[O-] | 106% (inactive) |
| O=C(CC1(O)C(=O)N(Cc2ccccc2)c2ccc(Cl)cc21)c1ccc(C(=O)NCC2CCC3(CC2)OOC2(CCCCC2)OO3)cc1 (centres undefined) | -67.3% (active) |
| Fc1ccc(N2COOC3(OOC2)C2CC4CC(C2)CC3C4)cc1 | 82.7% (inactive) |
| COc1ccc([As]=[As]c2ccc(OC)c(NCS(=O)(=O)O)c2)cc1NCS(=O)(=O)O (centres undefined) | 72.9% (inactive) |
| CC1=C(O)[C@@](C)(CCCCC[C@H](C)CCCCc2ccc(O)cc2)OOC1=O | 90.1% (inactive) |
| Cc1cc(N(CCCl)CCCl)ccc1C=Nc1ccc(-c2csc(Cc3ccccc3)n2)cc1 | 89.8% (inactive) |
| C[C@@H]1O[C@@H](O[C@H]2C[C@@H](O)[C@]3(CO)C4C(CC[C@]3(O)C2)[C@@]2(O)CC[C@H](C3=CC(=O)OC3)[C@@]2(C)C[C@H]4O)[C@H](O)[C@H](O)[C@H]1O (some centres undefined) | -89.1% (active) |
| CCC(O)(CN)c1ccccc1 (centres undefined) | 103% (inactive) |
| CC[C@H](C)[C@H](NC(=O)[C@H]1CCCCN1C)C(=O)N(C)[C@H](CCc1nc(C(=O)N[C@@H](Cc2ccccc2)C[C@H](C)C(=O)OC)cs1)C(C)C | 15.8% (inactive) |
| COC(=O)CC12CC(NC(=O)c3csc([C@@H](C[C@H](C(C)C)N(C)C(=O)[C@@H](NC(=O)[C@H]4CCCCN4C)C(C)C)OC(C)=O)n3)(C1)C2 | 11.1% (inactive) |
| CCC[CH2][Sn]([CH2]CCC)([CH2]CCC)[O]c1ccc(Cl)cc1Cl | -94.2% (active) |
| O=C1OCCC1Br (centres undefined) | 108% (inactive) |
| CC(=O)ONc1ccc([N+](=O)[O-])c(C(F)(F)F)c1 | 101% (inactive) |
